According to PubChem BioAssay (Tox21):
Inconclusive results are not listed. Entries that show only a call come without a potency. Activity calls are given as the source filed them. The call rests on the fitted dose curve; in most records, active means well fitted cell-killing curve with a large enough effect in the repeat runs; inconclusive means weak or mixed curves, or effect the other way; inactive means flat fitted curve, though single readings scatter.

test: qHTS assay to identify small molecule agonists of the sonic hedgehog signaling (Shh) pathway - cell viability counter screen (AID 1259366); conditions: NIH/3T3 Gli1-Luc viability, CellTiter-Fluor, 24 h; series mostly up to 92.4 µM; further: nearly all actives have a fitted effect of over 50% in size
From the text: National Center for Advancing Translational Sciences [NCATS]
NIH Chemical Genomics Center [NCGC]
U.S. Environmental Protection Agency [EPA]
National Institutes of Environmental Health Sciences [NIEHS]
National Toxicology Program [NTP]
U.S. Food and Drug Administration [FDA]
The sonic hedgehog (Shh) pathway is essential for normal embryonic development. Dysregulation of the Shh pathway can cause severe developmental defects in organs. Therefore chemicals that interfere with the pathway are potential developmental toxicants. A cell line designated 3T3Gli1-Luc (DMB/OARSA/CFSAN/FDA, Laurel, MD), a NIH/3T3 derived clone containing stably integrated Gli1-Luc reporter is used to detect chemical interference of the Shh pathway, by changes in the expression of the firefly Luc gene under the control of the Gli1 transcriptional response element. This cell line was used to screen Tox21 libraries for identifying and prioritizing the potential developmental toxicants that interfere Shh pathway. The cytotoxicity of the compounds was tested in parallel by measuring the cell viability using CellTiter-Fluor assay system (Promega, Madison, WI) in the same wells.
Tox21 Assay Protocol Summary:
3T3 Gli1-Luc cells were dispensed at 2,000 per well in 5uL of culture medium into white solid bottom 1536-well plates (Greiner Bio-One, Monroe, NC) using a Multidrop Combi (Thermo Scientific, Waltham, MA) dispenser. The assay plates were incubated at 37 C and 5% CO2 for 4hr, and then 23nL of compounds dissolved in DMSO and positive control were transferred using a Pintool station (Wako, San Diego, CA). The assay plates were incubated at 37C and 5% CO2 for 24hr. For viability read, after 23hr of compound treatment, 1uL of CellTiter-Fluor reagent (Promega Corporation, Madison, WI) was added to each well of the assay plates using Flying Reagent Dispenser (FRD, Aurora Discovery, San Diego, CA) and incubated the assay plates at 37C for 1hr. The fluorescence signal was quantified using a ViewLux plate reader (Perkin Elmer, Shelton, CT).
Potency means the concentration at half of the fitted maximal effect.

Structure (SMILES)	Potency
CC1=C(Br)C(=O)C(Br)=C/C1=C(/c1ccccc1S(=O)(=O)O)c1cc(Br)c(O)c(Br)c1C	18.6 µM (active)
NC1[C@H]2CN(c3nc4c(cc3F)c(=O)c(C(=O)O)cn4-c3ccc(F)cc3F)C[C@@H]12 (stereo not given in full)	21.1 µM (active)
CCOc1ccc(Cc2nccc3cc(OCC)c(OCC)cc23)cc1OCC	inactive
CC(C)c1nc(CN(C)C(=O)N[C@H](C(=O)N[C@@H](Cc2ccccc2)C[C@H](O)[C@H](Cc2ccccc2)NC(=O)OCc2cncs2)C(C)C)cs1	6.68 µM (active)
CCCCCCNC(=O)n1cc(F)c(=O)[nH]c1=O	inactive
C=COCC(C)C	inactive
C=CC(=O)[O-].C=CC(=O)[O-].[Zn+2]	53.2 µM (active)
CC(C)Nc1cccnc1N1CCN(C(=O)c2cc3cc(NS(C)(=O)=O)ccc3[nH]2)CC1	inactive
CCOC(=O)c1ccc(C#Cc2ccc3c(c2)C(C)(C)CCS3)nc1	inactive
C=CCc1ccccc1OCC(O)CNC(C)C (stereo not given)	inactive
CC(C)=CCC/C(C)=C/CC/C(C)=C/C(=O)OCC(=O)[C@@]1(O)CC[C@H]2[C@@H]3CCC4=CC(=O)C=C[C@]4(C)[C@H]3[C@@H](O)C[C@@]21C	inactive
FC(F)(F)c1ccccc1Cl	inactive
C/C=C\C/C=C/CCCCCCCCOC(C)=O	inactive
CO[C@]1(NC(=O)CSC(F)F)C(=O)N2C(C(=O)O)=C(CSc3nnnn3CCO)CO[C@H]21	inactive
O=C(O)C[C@H](NC(=O)OCc1ccccc1)C(=O)O	inactive
CCn1cc(C(=O)O)c(=O)c2cc(F)c(N3CCNCC3)cc21	inactive
CC(=O)OCC(=O)NCCCOc1cccc(CN2CCCCC2)c1	inactive
COc1ccc(OC(=O)N(CC(=O)O)Cc2ccc(OCCc3nc(-c4ccccc4)oc3C)cc2)cc1	inactive
C[C@@H]1CN(CCCn2c3ccccc3c3ccccc32)C[C@H](C)N1	33.5 µM (active)
O=C(/C=C/c1ccc(O)c(O)c1)O[C@@H]1C[C@@](OC(=O)/C=C/c2ccc(O)c(O)c2)(C(=O)O)C[C@@H](O)[C@@H]1O	inactive

Structure (SMILES)	Potency
c1ccc2sc(SN(C3CCCCC3)C3CCCCC3)nc2c1	inactive
CC(C)=CC(=O)C=C(C)C	inactive
CC[N+](CC)(CCNC(=O)C(=O)NCC[N+](CC)(CC)Cc1ccccc1Cl)Cc1ccccc1Cl	inactive
CC(CN(C)C)C(C)(O)Cc1ccc(Cl)cc1 (stereo not given)	inactive
CC(=O)OCC[N+](C)(C)C	inactive
CC(O)c1ccccc1 (stereo not given)	inactive
CC1(C)[C@H](C(=O)O)N2C(=O)C[C@H]2S1(=O)=O	inactive
Nc1ncnc2c1ncn2[C@H]1CC[C@@H](CO)O1	inactive
CCOC(=O)c1ccc(I)cc1	inactive
O=C1Cc2ccccc2N1c1c(Cl)cccc1Cl	inactive
CCC(OCCCOC)OC(C)=O (stereo not given)	inactive
Cc1c(C)c2c(c(C)c1OC(=O)CCC(=O)OCCO)CC[C@@](C)(CCC[C@H](C)CCC[C@H](C)CCCC(C)C)O2	inactive
CCCCCC#CC(=O)OC	inactive
CN1C(=O)N(c2ccccc2Br)Cc2cnc(Nc3ccc4c(c3)OCC(CO)O4)nc21 (stereo not given)	0.193 µM (active)
O=C(/C=C/c1ccccc1)OCCc1ccccc1	inactive
CCCCCCCCOc1ccc(C(=O)O)cc1	inactive
CCCC(=O)C(=O)O	inactive
CC(=O)[C@H]1[C@H](C#N)C[C@H]2[C@@H]3CC=C4C[C@@H](O)CC[C@]4(C)[C@H]3CC[C@@]21C	inactive
C[C@@]12CCC[C@H]1[C@@H]1CC[C@H]3C[C@@H](O)CC[C@]3(C)[C@H]1CC2	inactive
CCC(=O)OC	inactive
